Screen size: about 38,000 compounds; about 1,200 (3.2%) showed an effect of 50% or more. The median lay at about -58%. What follows is part of a selection rich in strong results, with near analogues and random picks from the rest.

The assay deals with Plasmodium falciparum. Put plainly: Calibr Malaria Delayed Death Assay SOP. On the set-up: scale not given: in the data most compounds retested in dose-response had high values. Format: functional, organism-based. Conditions: concentration 4.99e-06 (unit not given; other assays of the set use mol/L).
Regarding `CO[C@@H]1CCN(c2ncc(F)cn2)[C@@H]2CN(Cc3cccnc3)C[C@@H]21.O=C(O)C(F)(F)F.O=C(O)C(F)(F)F.O=C(O)C(F)(F)F`, the “Percent Effect” value is listed as -59.6%. Take `CN1C(Cn2cccn2)C[C@@H]2CN(Cc3cnn(C)c3)CC[C@@H]21` (stereo partly specified): the “Percent Effect” value is given as -48.63%. For the molecule `COc1ccccc1CN(Cc1cccnc1)CC1CCCO1.O=C(O)CC(O)(CC(=O)O)C(=O)O` (stereo unspecified), the “Percent Effect” value turned out to be -1.656%. Consider `O=C(O)C(F)(F)F.c1cnc(NC2COC3(CCN(Cc4ccoc4)CC3)C2)nc1` (stereo unspecified), for which the “Percent Effect” value is reported as -27.43%. Consider `COCCN(C)C[C@@H]1CN(C(=O)c2cccc(Cl)c2)C[C@@H]1CO`, for which the “Percent Effect” value is on record as -171.8%.

For the molecule `Cc1cccnc1CNC[C@H]1Cn2cc(-c3ccccc3)nc2CO1`, the “Percent Effect” value is reported as 30.07%. Consider `Cc1ccccc1N1CCN(C(=O)CC(C)C)CC1`, for which the “Percent Effect” value is given as -106.5%.

For `Cc1cc(NC(=O)N2CCCC2C(C)(C)O)c2ncccc2c1` (stereo unspecified), the “Percent Effect” value is reported as -22.81%.

As for `CCc1nc(CN2CCCC(N(C)CCn3cccn3)C2)no1` (stereo unspecified), the “Percent Effect” value is -71.81%. On to `Cc1ccc2c(c1)C(N(C)C)CC21CCN(CCO)CC1.O=C(O)C(F)(F)F.O=C(O)C(F)(F)F` (stereo unspecified), for which the “Percent Effect” value amounted to 74.01%.

In the case of `CN1CCN(c2ccc(F)cc2C(N)=O)CC1`, the “Percent Effect” value is on record as -109.6%. Regarding `Cc1cc(C[C@@H]2CCC[C@H]2NCc2ccccc2F)on1.O=C(O)CC(O)(CC(=O)O)C(=O)O`, the “Percent Effect” value is given as -9.902%.

Consider `O=C1CCNc2ccccc2CN1Cc1ccco1`, for which the “Percent Effect” value was determined as -58.24%. As for `CCn1nnc2c1C(COCCN(C)C)CN(Cc1ccc(C)s1)C2.O=C(O)C(F)(F)F.O=C(O)C(F)(F)F` (stereo unspecified), the figure is 60.03%; as for `CCn1ccnc1CN(C)C1CCCN(CCc2ccccc2)C1` (stereo unspecified), 76.22%. As to `COc1c(C)cnc(CN(C)C2CCCCC2)c1C`, the “Percent Effect” value was 76.34%. As for `Cc1csc2c(N3CCC(Cn4cc(C(C)(C)O)nn4)CC3)ncnc12`, the figure is -16.92%; as for `O=C(Nc1cccnc1)NC1CCN(c2ccccc2OC(F)F)C1` (stereo unspecified), 16.84%; as for `COc1cccc(-c2n[nH]cc2CNC2CCCN(C)C2)c1` (stereo unspecified), -88.31%. For `O=C(Nc1ccccn1)C1CCN(Cc2cc3c(cc2O)OCO3)CC1`, the “Percent Effect” value worked out at -119.6%.

Take `CC(C)(O)CSCCNCc1ccc(Cl)c2cccnc12`: the “Percent Effect” value stood at 66.02%. For `CC(C)n1cnnc1CCNCc1cn(CCC(N)=O)c2ccccc12`, the “Percent Effect” value is -17.79%. Consider `CC(C)C(N)CNS(=O)(=O)Cc1cccc2cccnc12.Cl` (stereo unspecified), for which the “Percent Effect” value is 3.917%. For the molecule `O=C(CNC(=O)N1CCN(c2cccc(Cl)c2)CC1)Nc1ccccn1`, the “Percent Effect” value worked out at -109.2%. Consider `CC(=O)N1CCc2nc(N(C)C)nc(NCCc3ccccc3)c2CC1`, for which the “Percent Effect” value is on record as -47.75%. With `NC(=O)C1CCN(CCCNC(=O)Nc2nccs2)CC1`, the “Percent Effect” value was -52.35%. Take `CCS(=O)(=O)NC1CCCN(c2cc(C)ccc2F)C1=O` (stereo unspecified): the “Percent Effect” value is 0.205%. Turning to `COCC(O)CN(C)c1ccnc2ccc(Cl)cc12` (stereo unspecified), the “Percent Effect” value was -46.57%.

In the case of `O=C(NCC(c1cccs1)N1CCOCC1)c1ccc(F)cc1Cl` (stereo unspecified), the “Percent Effect” value is listed as -47.97%. Regarding `Cc1cccc(COC2COC3(CCN(Cc4ccoc4)CC3)C2)n1` (stereo unspecified), the “Percent Effect” value was -18.84%. As to `Cc1cccc(CN2CCn3c(C(=O)N(C)C)cnc3C2)c1`, the “Percent Effect” value is -123.8%. As for `C[C@@H]1CN(C(=O)C2CCS(=O)(=O)CC2)C[C@@]1(O)C1CC1`, the “Percent Effect” value is -43.61%. On to `O=C(O)C1(Cc2ccccc2F)CCCN(c2ncnc3[nH]ccc23)C1` (stereo unspecified), for which the “Percent Effect” value was -54.27%.

With `CN(C)CCN1CCOCC12CCN(C(=O)C1CC1)CC2.O=C(O)C(F)(F)F.O=C(O)C(F)(F)F`, the “Percent Effect” value is -16.92%.

In the case of `CC[C@H]1CN2CC[C@H]1C[C@@H]2CNCc1ccc(OC)cc1`, the “Percent Effect” value was 6.891%.

On to `Cc1cc(C2CCCN(CC(=O)N3CCc4ccccc43)C2)n[nH]1` (stereo unspecified), for which the “Percent Effect” value is reported as -86.51%. Consider `COc1ccc(S(=O)(=O)NCCn2cnc(C)cc2=O)cc1C`, for which the “Percent Effect” value was determined as -119.1%. Turning to `Cc1cc(-c2cccc3c2CCNC3)cnc1-n1cnnc1`, the “Percent Effect” value is given as -23.79%.

As to `FC(F)(F)c1ccnc(N2CCC(c3nccn3CC3CC3)CC2)n1`, the “Percent Effect” value is recorded as -11.94%. In the case of `Cn1cc(CN2CCOC3(CCCN(c4cccc(F)c4)C3)C2)cn1.O=C(O)C(F)(F)F.O=C(O)C(F)(F)F` (stereo unspecified), the “Percent Effect” value was -10.6%. `CN(Cc1cccnc1)[C@@H]1CN(c2ccccn2)[C@@H]2CCCO[C@H]12`: the “Percent Effect” value is -39.6%.

In the case of `CN(C)c1nc2sc(C(=O)N3CCNC(=O)CC3)cc2s1`, the “Percent Effect” value is -35.45%. For `O=C(Nc1cn[nH]c1)NC1CCN(c2ccccc2OC(F)F)C1` (stereo unspecified), the “Percent Effect” value is -124.3%. As for `CC(C)n1nc(CN(C)C)c2c1CN(CC1CC1)CC2.O=C(O)C(F)(F)F.O=C(O)C(F)(F)F`, the figure is -96.94%; as for `CC(C)NC(=O)N1CCCC2(CC(C(=O)Nc3ccccc3)=NO2)C1` (stereo unspecified), -67.17%. As for `Cc1cccc(CSc2nnc(C)n2CC(N)=O)c1`, the figure is -106.3%; as for `CC[C@H]1CN2CC[C@H]1C[C@@H]2CNC(=O)NC1CCCCC1`, -27.77%; as for `COCCN(C)C[C@@H]1CN(C(=O)NC2CCCCC2)C[C@@H]1CO`, -45.61%. With `CCN1CCC2(CC1)CN(C(=O)c1cccnc1)c1ccc(Cl)cc12.O=C(O)C(F)(F)F.O=C(O)C(F)(F)F`, the “Percent Effect” value stood at 9.219%. Turning to `O=S1(=O)N=C(CSCc2ccccc2)Nc2ccccc21`, the “Percent Effect” value is -68.12%. Turning to `Cc1ccc(CN2CCC3(CC2)CCN(Cc2ccco2)CC3)cc1.O=C(O)C(F)(F)F.O=C(O)C(F)(F)F`, the “Percent Effect” value turned out to be 91.42%.

In the case of `CCNC(=O)CCN1CCCC1c1cccc2c1OCCO2` (stereo unspecified), the “Percent Effect” value is recorded as 51.42%. As for `OC1(CNC2CCN(c3ccccn3)CC2)CCc2ccccc21` (stereo unspecified), the figure is 27.14%; as for `CC(C)N1CCC2(CC1)C(=O)N(c1cccnc1)c1ccc(F)cc12.Cl`, 64.31%; as for `Cc1ccc2c(c1)C1(CCNCC1)CC2NC(C)C.Cl.Cl` (stereo unspecified), -38.07%. `COCC1CC2(CCN(Cc3ccco3)CC2)CN1C(C)C.O=C(O)C(F)(F)F.O=C(O)C(F)(F)F` (stereo unspecified): the “Percent Effect” value is 63.6%. For the molecule `Cc1cc(C)cc(N2CCN(C(=O)C3CN(C)C(=O)N3)CC2=O)c1` (stereo unspecified), the “Percent Effect” value is on record as -59%. With `Cc1c(CN2CCCC(C(=O)Nc3ccccc3)C2)cc(C#N)n1C` (stereo unspecified), the “Percent Effect” value was 39.8%. Turning to `COC[C@@]12CCC[C@@H]1CN(C(=O)CN(C)C)C2.O=C(O)C(F)(F)F`, the “Percent Effect” value was -5.547%.

Consider `O=C(NC1CCN(c2ccccc2OC(F)F)C1)c1cccnc1` (stereo unspecified), for which the “Percent Effect” value is reported as -43.56%. As for `CN(CCCOc1ccccc1Cl)C(=O)CN1CCCCCC1=O`, the “Percent Effect” value is -111.3%. Take `O=C(CNC(=O)C1(c2ccc(F)cc2F)CCC1)Nc1cccnc1`: the “Percent Effect” value was -130.4%. Take `CC(C)n1c(=O)c2ccccc2n(CCN(C)C)c1=O.Cl`: the “Percent Effect” value is listed as 33.53%.

Consider `Cc1cc(C)cc(C(=O)N2CCCN(CC(N)=O)CC2)c1`, for which the “Percent Effect” value is recorded as -30.23%. In the case of `CN1CC[C@H](N(Cc2ccccc2)C2COC2)C[C@H](O)C1`, the “Percent Effect” value came out at 43.99%.

As for `CN(C)CCNCC1CCOC(C)(C)C1` (stereo unspecified), the “Percent Effect” value is listed as -38.44%. On to `O=C1N(Cc2cccc(F)c2F)CCCC1(O)CN1CCCOCC1` (stereo unspecified), for which the “Percent Effect” value was 40.89%. Turning to `Cc1ccc(OCCCC(=O)NC(C)c2nnc3n2CCC3)cc1` (stereo unspecified), the “Percent Effect” value is -64.5%. With `COCc1cc(O)nc(C2CCCN(Cc3cccc(OC)c3)C2)n1` (stereo unspecified), the “Percent Effect” value is on record as -102.5%.

On to `COc1ccc(C(=O)N(CCO)Cc2ccccc2)c(OC)n1`, for which the “Percent Effect” value is on record as -39.82%.

With `CN1CCN(C(CNC(=O)c2ccc(Cl)cc2F)c2cccs2)CC1` (stereo unspecified), the “Percent Effect” value is 51.8%. `O=C(O)CC1COCCN1Cc1ccccc1-c1ccccc1` (stereo unspecified): the “Percent Effect” value is given as -118%. Turning to `CC(C)[C@@H]1CN(C(=O)C2(c3ccccc3)CCN(C)CC2)C[C@H]1N(C)C`, the “Percent Effect” value is on record as 83.06%. Take `CC(C)C(CNCc1cccc2c1OCO2)N1CCOCC1` (stereo unspecified): the “Percent Effect” value is recorded as 75.82%.

Take `Cc1ncsc1CNC(=O)NCC1(c2ccc3c(c2)OCO3)CC1`: the “Percent Effect” value is listed as -37.92%.

With `Cc1nnc(C2CCN(C(=O)c3ccsc3)CC2)s1`, the “Percent Effect” value is listed as -17.33%. For `Cc1ccc2cccc(S(=O)(=O)N(C)CC3CCN(C)C3)c2n1` (stereo unspecified), the “Percent Effect” value was 35.25%. As to `O=C(Nc1cccnc1)C1Cc2nc(-c3ccsc3)sc2N1CC1CC1.O=C(O)C(F)(F)F` (stereo unspecified), the “Percent Effect” value came out at -160.3%. Regarding `Cc1ccccc1CN1CC[C@H]2C[C@H](C(=O)N(C)C)O[C@H]2C1.O=C(O)C(F)(F)F`, the “Percent Effect” value is -65.63%. The value for `CC(=O)N1CCN(CCNS(=O)(=O)c2cccc(F)c2)CC1` was -79.38%; that for `Fc1ccc(Sc2ccccc2CNC2=NCCN2)cc1.I` was 79.96%; that for `Cc1ccc2c(n1)N(CCn1cccn1)CCN(CC1CC1)C2.O=C(O)C(F)(F)F.O=C(O)C(F)(F)F` was 77.61%. For the molecule `Cc1nccn1CCCC(=O)N1CCCN(c2cccnn2)CC1`, the “Percent Effect” value is -112.5%.

Turning to `Cc1ncc2c(n1)CN(Cc1nc(-c3ccco3)oc1C)CC2`, the “Percent Effect” value is recorded as -128.1%.

With `O=C(O)C(F)(F)F.O=C(c1cocn1)N1C[C@H]2CCC[C@@]2(COc2ccccn2)C1`, the “Percent Effect” value is recorded as 50.75%. On to `COc1cc(N2CCC3(CCCN(Cc4ccccn4)C3)C2)ncn1.O=C(O)C(F)(F)F` (stereo unspecified), for which the “Percent Effect” value is recorded as -7.04%. The value for `CCOC(=O)[C@H]1[C@@H](O)C(=O)N(C)C12CCN(C(=O)CC(C)(C)C)CC2` was -173.1%; that for `COc1ccc(Oc2nccc3occc23)cc1CN1CCCC1` was 59.92%; that for `O=C(O)c1ccc(CNC(=O)C2CCN(C(=O)C3CCC3)CC2)s1` was -58.95%. Consider `CC(Nc1nc(-c2ccncc2)nc2c1CCNC2)c1ccccc1` (stereo unspecified), for which the “Percent Effect” value came to 70.67%. Consider `Cc1cccc(-n2c(C)cc(=O)[nH]c2=O)c1C`, for which the “Percent Effect” value turned out to be -21.52%. As for `CCN(CC1CN(Cc2ncc(C)o2)CCO1)c1cccnn1` (stereo unspecified), the figure is -35.01%; as for `Cc1cnc(N2CCC3(CCCN(c4ncc(F)cn4)C3)C2)nc1` (stereo unspecified), -149.1%. Consider `O=C(Cc1ccccn1)N1CCc2ncnc(NC3CCC3)c2CC1.O=C(O)C(F)(F)F`, for which the “Percent Effect” value was -99.33%. On to `CC(C)(C(=O)NCC1CCN(Cc2ncc[nH]2)C1)c1ccccc1` (stereo unspecified), for which the “Percent Effect” value was -18.61%. Regarding `CC(C)n1ccnc1C1CCN(C(=O)c2ccccc2)CC1`, the “Percent Effect” value is reported as -13.68%. `CCc1ccc(CN2C[C@@H]3OCCN(c4ccnc(N(C)C)n4)[C@@H]3C2)o1.O=C(O)C(F)(F)F`: the “Percent Effect” value was found to be 5.976%. The value for `O=C(COc1coc(CN2CCCC2)cc1=O)Nc1cc(Cl)ccc1Cl` was 79.74%; that for `O=C(NCc1cccnc1N1CCCC(O)C1)c1ccsc1` (stereo unspecified) was -31.1%; that for `Cc1cc(NS(=O)(=O)c2cccs2)ccc1-n1cccc1C(=O)O` was -24.74%.

On to `OC(c1ccccn1)C1CCN(Cc2cc3n(n2)CCCNC3)CC1` (stereo unspecified), for which the “Percent Effect” value is -111.2%.
